Where “and” joins values, the source holds several entries; their conditions need not be identical. Equal values may be shown once. Hit rate of the full screen: of about 5,500 compounds, about 2,000 (36%) were called active. Roughly 18% stayed inconclusive and do not appear here. Cut-off read from the data, not from the text of the source: active = normalized growth mostly below about 0.91 (no sharp cut-off); inconclusive = no clear call, values can overlap the other calls; inactive = mostly above about 0.92. The list shows a part of the results.
Assay: chemical genetic growth profiling, strain panel (AID 1159580);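 note: tested at 20 µM; growth read once vehicle control cultures reached saturation at 30 °C; 1 = growth at the plate median or of vehicle wells; lower values mean less growth of the strain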
Settings: growth OD

Measured: normalized growth

NC(Cc1ccc(Cl)cc1)C(=O)O (centres undefined)
inactive: S. cerevisiae deletion strains, locus YJR075W, strain HOC1, stronger effect = lower value 0.999 and 1.06 | S. cerevisiae deletion strains, locus YKL009W, strain mrt4, stronger effect = lower value 1.03 | S. cerevisiae deletion strains, locus YKL068W, stronger effect = lower value 0.994 | S. cerevisiae deletion strains, locus YKL085W, strain MDH1 (second series), stronger effect = lower value 0.994 | S. cerevisiae deletion strains, locus YKL085W, strain MDH1, stronger effect = lower value 0.994 | S. cerevisiae deletion strains, locus YKL160W, strain elf1, stronger effect = lower value 0.996 | S. cerevisiae deletion strains, locus YKL190W, strain CNB1, stronger effect = lower value 0.991 | S. cerevisiae deletion strains, locus YKR001C, strain vps1, stronger effect = lower value 1.02 | S. cerevisiae deletion strains, locus YKR026C, strain gcn3, stronger effect = lower value 1 | S. cerevisiae deletion strains, locus YKR091W, strain srl3, stronger effect = lower value 0.993 | S. cerevisiae deletion strains, locus YLL001W, strain dnm1, stronger effect = lower value 0.984 | S. cerevisiae deletion strains, locus YLL026W, stronger effect = lower value 0.999 | S. cerevisiae deletion strains, locus YLL041C, strain sdh2, stronger effect = lower value 1 | S. cerevisiae deletion strains, locus YLR027C, strain aat2, stronger effect = lower value 0.999 | S. cerevisiae deletion strains, locus YLR039C, strain RIC1, stronger effect = lower value 0.994 | S. cerevisiae deletion strains, locus YLR058C, strain SHM2, stronger effect = lower value 0.981 | S. cerevisiae deletion strains, locus YLR102C, strain apc9, stronger effect = lower value 0.998 | S. cerevisiae deletion strains, locus YLR113W, strain HOG1, stronger effect = lower value 0.971 | S. cerevisiae deletion strains, locus YLR221C, strain rsa3, stronger effect = lower value 0.996 | S. cerevisiae deletion strains, locus YLR258W, strain gsy2, stronger effect = lower value 0.988 | S. cerevisiae deletion strains, locus YLR262C, strain YPT6 (second series), stronger effect = lower value 1.02 | S. cerevisiae deletion strains, locus YLR262C, strain YPT6, stronger effect = lower value 0.955 | S. cerevisiae deletion strains, locus YLR268W, strain sec22, stronger effect = lower value 1 | S. cerevisiae deletion strains, locus YLR320W, strain mms22, stronger effect = lower value 0.996 | S. cerevisiae deletion strains, locus YLR330W, strain CHS5, stronger effect = lower value 0.992 | S. cerevisiae deletion strains, locus YLR342W, strain FKS1 (second series), stronger effect = lower value 1.02 | S. cerevisiae deletion strains, locus YLR342W, strain FKS1, stronger effect = lower value 0.999 | S. cerevisiae deletion strains, locus YLR357W, strain rsc2, stronger effect = lower value 0.977 | S. cerevisiae deletion strains, locus YLR370C, strain arc18, stronger effect = lower value 1 | S. cerevisiae deletion strains, locus YLR371W, strain rom2, stronger effect = lower value 0.993 | S. cerevisiae deletion strains, locus YLR384C, strain iki3, stronger effect = lower value 0.986 | S. cerevisiae deletion strains, locus YLR418C, strain cdc73, stronger effect = lower value 1.04 | S. cerevisiae deletion strains, locus YML016C, strain PPZ1, stronger effect = lower value 0.986 | S. cerevisiae deletion strains, locus YML032C, strain rad52, stronger effect = lower value 0.983 | S. cerevisiae deletion strains, locus YML120C, strain ndi1, stronger effect = lower value 0.993 | S. cerevisiae deletion strains, locus YML124C, strain tub3, stronger effect = lower value 0.998 | S. cerevisiae deletion strains, locus YMR058W, strain fet3, stronger effect = lower value 1.02 | S. cerevisiae deletion strains, locus YMR078C, strain ctf18, stronger effect = lower value 0.992 | S. cerevisiae deletion strains, locus YMR125W, strain sto1, stronger effect = lower value 0.993 | S. cerevisiae deletion strains, locus YMR129W, stronger effect = lower value 0.995 | S. cerevisiae deletion strains, locus YMR205C, strain PFK2, stronger effect = lower value 0.991 | S. cerevisiae deletion strains, locus YMR223W, strain ubp8, stronger effect = lower value 1.01 | S. cerevisiae deletion strains, locus YMR231W, strain pep5, stronger effect = lower value 0.993 | S. cerevisiae deletion strains, locus YMR263W, strain SAP30, stronger effect = lower value 0.991 and 0.983 | S. cerevisiae deletion strains, locus YMR307W, strain GAS1, stronger effect = lower value 1.06 | S. cerevisiae deletion strains, locus YNL067W, strain RPL9B, stronger effect = lower value 0.986 | S. cerevisiae deletion strains, locus YNL071W, strain lat1, stronger effect = lower value 1 | S. cerevisiae deletion strains, locus YNL128W, strain TEP1, stronger effect = lower value 0.976 | S. cerevisiae deletion strains, locus YNL153C, strain GIM3, stronger effect = lower value 0.983 and 1.07 | S. cerevisiae deletion strains, locus YNL175C, strain NOP13, stronger effect = lower value 0.986 | S. cerevisiae deletion strains, locus YNL183C, strain NPR1, stronger effect = lower value 0.891 | S. cerevisiae deletion strains, locus YNL209W, strain ssb2, stronger effect = lower value 1 | S. cerevisiae deletion strains, locus YNL224C, strain SQS1, stronger effect = lower value 1.01 | S. cerevisiae deletion strains, locus YNL233W, strain BNI4, stronger effect = lower value 0.991 | S. cerevisiae deletion strains, locus YNL248C, strain rpa49, stronger effect = lower value 1.01 | S. cerevisiae deletion strains, locus YNL250W, strain rad50, stronger effect = lower value 0.988 | S. cerevisiae deletion strains, locus YNL271C, strain bni1, stronger effect = lower value 1 | S. cerevisiae deletion strains, locus YNL298W, strain CLA4, stronger effect = lower value 0.985 | S. cerevisiae deletion strains, locus YNL307C, strain MCK1, stronger effect = lower value 1.01 | S. cerevisiae deletion strains, locus YNL322C, strain KRE1 (second series), stronger effect = lower value 0.983 | S. cerevisiae deletion strains, locus YNL322C, strain KRE1, stronger effect = lower value 0.989 | S. cerevisiae deletion strains, locus YNR049C, strain mso1, stronger effect = lower value 1 | S. cerevisiae deletion strains, locus YNR052C, strain pop2, stronger effect = lower value 0.986 | S. cerevisiae deletion strains, locus YOL006C, strain TOP1, stronger effect = lower value 0.991 | S. cerevisiae deletion strains, locus YOL012C, strain htz1 1.95 | S. cerevisiae deletion strains, locus YOL147C, strain pex11, stronger effect = lower value 1.01 | S. cerevisiae deletion strains, locus YOR001W, strain rrp6, stronger effect = lower value 1 | S. cerevisiae deletion strains, locus YOR061W, strain CKA2, stronger effect = lower value 0.97 | S. cerevisiae deletion strains, locus YOR069W, strain VPS5, stronger effect = lower value 0.997 | S. cerevisiae deletion strains, locus YOR070C, strain gyp1, stronger effect = lower value 0.988 | S. cerevisiae deletion strains, locus YOR080W, strain dia2, stronger effect = lower value 0.992 | S. cerevisiae deletion strains, locus YOR083W, strain WHI5, stronger effect = lower value 1.02 | S. cerevisiae deletion strains, locus YOR106W, strain vam3, stronger effect = lower value 0.987 | S. cerevisiae deletion strains, locus YOR136W, strain idh2, stronger effect = lower value 0.995 | S. cerevisiae deletion strains, locus YOR144C, strain elg1, stronger effect = lower value 1 | S. cerevisiae deletion strains, locus YOR184W, strain ser1, stronger effect = lower value 1 | S. cerevisiae deletion strains, locus YOR231W, strain MKK1, stronger effect = lower value 0.991 | S. cerevisiae deletion strains, locus YOR265W, strain rbl2, stronger effect = lower value 0.986 | S. cerevisiae deletion strains, locus YOR270C, strain vph1, stronger effect = lower value 1.02 | S. cerevisiae deletion strains, locus YOR290C, strain snf2, stronger effect = lower value 0.965 | S. cerevisiae deletion strains, locus YOR316C, strain cot1, stronger effect = lower value 0.993 | S. cerevisiae deletion strains, locus YPL051W, strain arl3, stronger effect = lower value 0.992 | S. cerevisiae deletion strains, locus YPL055C, strain LGE1, stronger effect = lower value 0.976 | S. cerevisiae deletion strains, locus YPL078C, strain atp4, stronger effect = lower value 1 | S. cerevisiae deletion strains, locus YPL106C, strain sse1, stronger effect = lower value 0.97 | S. cerevisiae deletion strains, locus YPL240C, strain hsp82, stronger effect = lower value 1 | S. cerevisiae deletion strains, locus YPL241C, strain CIN2, stronger effect = lower value 0.995 and 1.01 | S. cerevisiae deletion strains, locus YPL256C, strain CLN2, stronger effect = lower value 0.969 | S. cerevisiae deletion strains, locus YPR119W, strain clb2, stronger effect = lower value 0.993 | S. cerevisiae deletion strains, locus YPR141C, strain kar3, stronger effect = lower value 0.992 | S. cerevisiae deletion strains, locus YPR163C, strain tif3, stronger effect = lower value 1 | S. cerevisiae deletion strains, locus YPR167C, strain met16, stronger effect = lower value 0.996 | S. cerevisiae deletion strains, strain wtn01, stronger effect = lower value 0.99 | S. cerevisiae strains, strain wild type, stronger effect = lower value 0.998
